NCOA1 inh = human NCOA1 inhibition; HEK293 GAL4-SRC1 luciferase reporter, luminescence; 360,000 tested, 0.12% active; inhibition, % at 3.6 µM; AID 588354; Q15788;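 active means inhibition above the campaign mean plus 3 SD, with each screening campaign given its own cutoff, cut at about 60% in these data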;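 further: 0% = DMSO treated cells and 100% = gossypol at 36 µM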
Gli-Sufu antag = Gli-Sufu pathway antagonism | inhibition, % at 5 µM | 340,000 tested, 0.74% active | Sufu-KO-LIGHT fibroblasts, Gli luciferase reporter luminescence;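 active means inhibition above about 55%, limit read from the data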;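 further: 0% = DMSO-treated cells and 100% = wells with medium but no cells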
NCOA2 inhibitor = human SRC2 (NCOA2) inhibition. AID 651957. inhibition, % at 9 µM. 370,000 tested, 0.17% active. Q15596. HEK293 GAL4-SRC2 luciferase reporter, luminescence;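 active means inhibition above the mean inhibition of all tested compounds plus 3 SD, set per campaign, cut at about 52% in these data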;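 further: 0% = DMSO treated cells and 100% = cells given Gossypol at 36 µM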
NR5A2 inv ag = NR5A2 inverse agonism in reporter assay | O00482 | HEK293T StAR-luciferase reporter, LRH-1 transfected, 24 h | inhibition, % at 3.6 µM | 360,000 tested, 0.13% active;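 active means inhibition above the mean inhibition of all tested compounds plus 3 SD, cut at about 73% in these data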;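 further: 0% = DMSO wells and 100% = reporter-only cells lacking LRH-1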
COUP-TFII inh = blocks human COUP-TFII nuclear receptor; P24468; HEK293T NGFI-A luciferase reporter, luminescence; inhibition, % at 8.6 µM; 370,000 tested, 0.7% active; AID 686940;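 active means inhibition above a per-plate cutoff, mean inhibition of test wells between control levels plus 3 SD, cut at about 38% in these data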;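 further: cells cotransfected with COUP-TFII expression vector driving the NGFI-A reporter; 0% = median of COUP-TF2 test wells and 100% = reporter-only cells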
Target sequence (P24468 whole entry, looked up): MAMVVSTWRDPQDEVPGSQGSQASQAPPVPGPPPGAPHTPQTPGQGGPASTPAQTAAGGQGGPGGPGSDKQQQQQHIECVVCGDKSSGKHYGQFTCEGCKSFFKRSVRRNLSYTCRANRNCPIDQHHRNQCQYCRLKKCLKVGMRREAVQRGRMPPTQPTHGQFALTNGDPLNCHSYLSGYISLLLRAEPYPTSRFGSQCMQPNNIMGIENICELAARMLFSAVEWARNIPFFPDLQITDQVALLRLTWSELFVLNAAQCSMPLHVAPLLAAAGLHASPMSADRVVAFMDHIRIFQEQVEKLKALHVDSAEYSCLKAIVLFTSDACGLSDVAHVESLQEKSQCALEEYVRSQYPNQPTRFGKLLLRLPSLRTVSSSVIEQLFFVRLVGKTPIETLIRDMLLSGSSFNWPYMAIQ
NCOA3 inh = human NCOA3 inhibition | Q9Y6Q9 | HEK293 GAL4-SRC3 luciferase reporter, luminescence | inhibition, % at 3.6 µM | 360,000 tested, 0.17% active;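 active means inhibition above a per-campaign cutoff, the mean of all compounds plus 3 SD, cut at about 60% in these data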;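 further: 0% = DMSO-treated cells and 100% = gossypol-treated cells at 36 µM; higher means less SRC3-driven luciferase light from the GAL4 reporter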
Gli-Sufu confirm = Gli-SUFU antagonism confirmation, single concentration; shares compounds with Gli-Sufu antag; Sufu-KO-LIGHT cells, Gli luciferase reporter, luminescence; inhibition, % at 5 µM; 2,500 tested, 40% active;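 active means mean inhibition at 5 µM reaching about 45%, limit read from the data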;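 further: plate controls were DMSO-treated cells for no effect and wells lacking cells for full effect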
Gli cytotox = cytotoxic in Gli-SUFU antagonist counter-screen | shares compounds with Gli-Sufu antag | Sufu-KO-LIGHT cells cytotoxicity, ATP luminescence | cytotoxicity, % at 5 µM | 2,500 tested, 32% active;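 active means mean cytotoxicity at 5 µM above about 25%, limit read from the data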;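 further: cells exposed to compound overnight for roughly 16 to 18 hours; plate controls were DMSO wells with cells for no effect and medium without cells for full effect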
Wnt3a cs = Wnt3a reporter inhibition counter-screen; inhibition, % at 6.25 µM; AID 651995; 2,500 tested, 20% active; Wnt-LIGHT cells, Wnt3a-driven luciferase reporter, luminescence; shares compounds with Gli-Sufu antag;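 active means mean inhibition above about 25%, limit read from the data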
Active calls of the source: *. An excerpt weighted towards active compounds, which were near 1.3% of everything screened.

`CCCCCCCCN1C(=O)[C@@H](CC(=O)NCc2cccc(C(F)(F)F)c2)C[C@@]2(C(=O)OC)C1=C[C@H](C(C)(C)C)O[C@@H]2C` gave NCOA2 inhibitor 2 and COUP-TFII inh -4.
O=C(NCc1ccc(C(=O)N2CCOCC2)cc1)c1cccc(Br)c1 was read as NCOA2 inhibitor 5 and COUP-TFII inh -1.
`CSc1nc(N)nc2c1ncn2CC(=O)N1CCN(Cc2c(C)cc(C)cc2C)CC1` gave NCOA1 inh 35, Gli-Sufu antag 51, NCOA2 inhibitor 22, NR5A2 inv ag 26, COUP-TFII inh 51*, NCOA3 inh 16, Gli-Sufu confirm 62*, Gli cytotox 27* and Wnt3a cs 44*.
COc1ccccc1Cc1c(C2CCCCC2)nc2c(C)cc(Br)cn12 was read as NCOA2 inhibitor 18 and COUP-TFII inh -8.
`NC(Cc1ccc(O)cc1)C(=O)NN=Cc1ccccc1Cl` (stereo not drawn) gave NCOA2 inhibitor -14 and COUP-TFII inh -8.
For CCOC(=O)N1CCN(C(=O)C[C@H]2C[C@@]3(C(=O)OC)C(=C[C@H](C(C)(C)C)O[C@@H]3C)N(Cc3ccc4c(c3)OCO4)C2=O)CC1 the results were NCOA2 inhibitor 0 and COUP-TFII inh 2.
Screening Cc1ccc2c(c1)C(=O)CC(O)(C(F)F)O2 (stereo not drawn) returned NCOA1 inh 3, Gli-Sufu antag 55*, NCOA2 inhibitor -26, NR5A2 inv ag -15, COUP-TFII inh -5, NCOA3 inh 19, Gli-Sufu confirm 11, Gli cytotox -1 and Wnt3a cs 9.
`COc1ccccc1N1CCN(C(=O)c2cc3sccc3n2C)CC1` gave NCOA1 inh -1, Gli-Sufu antag 92*, NCOA2 inhibitor 18, NR5A2 inv ag 2, COUP-TFII inh 13, NCOA3 inh 8, Gli-Sufu confirm 8, Gli cytotox -6 and Wnt3a cs -17.
Screening N=c1c2c(-c3ccccc3)c(-c3ccccc3)n(Cc3ccco3)c2ncn1CCCN1CCOCC1 returned NCOA1 inh 10, Gli-Sufu antag 10, NCOA2 inhibitor -15, NR5A2 inv ag -4, COUP-TFII inh 0 and NCOA3 inh 16.
Screening CCc1cc2c(nc1CC)CCCN2S(=O)(=O)c1ccc(F)cc1 returned NCOA2 inhibitor -17 and COUP-TFII inh -8.
Screening CC(=O)c1cnc(Nc2ccccc2)s1 returned NCOA1 inh -31, Gli-Sufu antag 57*, NCOA2 inhibitor -60, NR5A2 inv ag -42, COUP-TFII inh -21, NCOA3 inh -35, Gli-Sufu confirm 11, Gli cytotox 8 and Wnt3a cs -92.
Screening CCOC(=O)N1CCN(Cc2nc3c(c(=O)n(C)c(=O)n3C)n2CCCc2ccccc2)CC1 returned NCOA1 inh 11, Gli-Sufu antag 99*, NCOA2 inhibitor 5, NR5A2 inv ag -16, COUP-TFII inh 13, NCOA3 inh 2, Gli-Sufu confirm 19, Gli cytotox 1 and Wnt3a cs -34.
O=c1nc(N/N=C/c2ccccn2)cn[nH]1 was read as NCOA1 inh 1, Gli-Sufu antag 67*, NCOA2 inhibitor -7, NR5A2 inv ag -48, COUP-TFII inh -61, NCOA3 inh 1, Gli-Sufu confirm 71*, Gli cytotox 33* and Wnt3a cs 78*.

High-throughput results from PubChem BioAssay.
